The values below come from PubChem BioAssay (NCATS).

Molecules are shown by their SMILES. “And” between values parts separate entries of the source, which are not always exact repeats. Identical values can stand only once. Records with an inconclusive call do not appear. Unmarked numbers belong to inactive results. The source made the active and inactive calls. Calls follow the shape of the full dose curve.

Sequence of Peroxisome proliferator-activated receptor delta (Homo sapiens) (Q03181 whole entry, looked up): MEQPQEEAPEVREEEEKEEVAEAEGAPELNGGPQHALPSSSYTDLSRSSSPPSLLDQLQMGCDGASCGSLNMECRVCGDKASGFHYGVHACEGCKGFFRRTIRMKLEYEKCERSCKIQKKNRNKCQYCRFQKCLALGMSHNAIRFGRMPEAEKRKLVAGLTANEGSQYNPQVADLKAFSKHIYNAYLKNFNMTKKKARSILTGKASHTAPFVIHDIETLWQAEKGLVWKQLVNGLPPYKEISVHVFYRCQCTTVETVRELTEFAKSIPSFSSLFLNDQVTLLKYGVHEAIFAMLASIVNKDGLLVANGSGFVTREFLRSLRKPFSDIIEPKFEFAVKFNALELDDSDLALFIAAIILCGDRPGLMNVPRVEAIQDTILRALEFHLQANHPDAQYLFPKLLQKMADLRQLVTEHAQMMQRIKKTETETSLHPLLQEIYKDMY

For one assay, the target named is Bile acid receptor (Homo sapiens) (UniProt Q96RI1). Kind of assay: qHTS assay for small molecule agonists of farnesoid X receptor signaling (AID 588527).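 Also: 0% = vehicle basal and 100% = reference agonist.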 To be noted: HEK293T FXR-UAS-bla, beta-lactamase ratio, 16 h; activation: hits give high values. In short, it runs like this: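 FXR-UAS-bla HEK293T cells (10% dialyzed FBS) preincubated 5-7 h at 37 C, then compounds at up to 92 uM for 16 h at 37 C. CCF4 beta-lactamase read-out after 2 h RT. Normalized to chenodeoxycholic acid (100 uM) and DMSO; Hill fit gave EC50 and efficacy.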
Sequence of Bile acid receptor (Homo sapiens) (Q96RI1 whole entry, looked up): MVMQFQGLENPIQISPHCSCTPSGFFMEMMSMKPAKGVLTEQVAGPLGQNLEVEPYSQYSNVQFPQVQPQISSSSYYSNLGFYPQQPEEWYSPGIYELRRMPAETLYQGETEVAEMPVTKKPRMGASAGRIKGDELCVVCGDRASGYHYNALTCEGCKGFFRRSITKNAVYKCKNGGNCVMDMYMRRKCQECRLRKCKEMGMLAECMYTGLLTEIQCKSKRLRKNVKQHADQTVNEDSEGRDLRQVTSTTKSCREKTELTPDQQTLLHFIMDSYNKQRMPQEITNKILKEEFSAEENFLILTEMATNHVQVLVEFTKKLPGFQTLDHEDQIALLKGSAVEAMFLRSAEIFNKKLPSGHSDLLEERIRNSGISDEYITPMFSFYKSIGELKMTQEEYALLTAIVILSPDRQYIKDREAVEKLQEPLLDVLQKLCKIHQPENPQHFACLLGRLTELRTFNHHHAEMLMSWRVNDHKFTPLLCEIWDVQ
In the case of `c1ccc(SCCSc2ccccc2)cc1`, the activation is -0.837%.

Turning to `CC#N`, the activation is -1.26%.

For `Cc1ccc(CO)cc1`, the activation is -3.46%.

For the molecule `CCCCC(CC)COCCCN` (stereo not drawn), the activation is -0.0297%.

For `CCCCCCCCCC(=O)OC`, the activation is -0.517%.

With `O=[N+]([O-])c1ccc(NCCO)c(OCCO)c1`, the activation is -1.27%.

As to `CCCCO`, the activation was 0.769% and 0.512%.

As to `COC(=O)CCSCCC(=O)OC`, the activation is -4.49%.

`CCN(Cc1cccc(S(=O)(=O)O)c1)c1ccc(C(=C2C=CC(=[N+](CC)Cc3cccc(S(=O)(=O)O)c3)C=C2)c2ccccc2S(=O)(=O)[O-])cc1`: the activation is -1.6%.

For `CNC(=O)c1ccccc1`, the activation is 3.12%.

Take `FB(F)F`: the activation is 0.812%.

As for `CCNc1cc(O)ccc1C`, the activation is 2%.

On to `COC(=O)c1cccc(C)c1S(=O)(=O)NC(=O)Nc1nc(OCC(F)(F)F)nc(N(C)C)n1`, for which the activation is -2.17%.

Take `Cc1ccc(S(=O)(=O)NC2CCCCC2)cc1`: the activation was 0.615%.

Regarding `Cc1ccc([N+](=O)[O-])c(C)c1`, the activation was 0.441% and 0.298%.

As for `CCCCC(C=O)CC` (stereo not drawn), the activation is -2.35%.

With `CCC(C)OC(=O)N1CCCCC1CCO` (stereo not drawn), the activation is 1.43%.

`CC(C)OCC1CO1` (stereo not drawn): the activation was -0.0386%.

As to `CCO`, the activation was -3.44%.

For the molecule `Cc1ccc2c(c1[N+](=O)[O-])C(=O)c1ccccc1C2=O`, the activation was -4.5%.

Regarding `c1ccc(COCc2ccccc2)cc1`, the activation was -1.69%.

Turning to `CCC(O)C(C)(C)C` (stereo not drawn), the activation was 0.367%.

In the case of `CSc1ccc(Cl)cc1`, the activation is -0.0441%.

For the molecule `CC(=O)CC(=O)Nc1ccccc1`, the activation is 0.0824% and -0.252%.

On to `COc1cccc2sc(N)nc12`, for which the activation is -1.11%.

On to `CCCCC`, for which the activation was -0.0908%.

As for `CC(C)(C)[C@H](O)[C@H](Cc1ccc(Cl)cc1)n1cncn1`, the activation is -2.05% and 0.498%.

With `CC(=O)Nc1ccc(N=Nc2cc(C)ccc2O)cc1`, the activation is 0.585%.

Regarding `Cc1ccc(N)c(S(=O)(=O)O)c1`, the activation is 4.47%.

As for `O=C(O)CCCCCCCCCCC(=O)O`, the activation was -2.26%.

For `Cc1ccc(C)cc1`, the activation was -1.18%.

Regarding `CCCCCCCCCCCCOCC1CO1` (stereo not drawn), the activation is -0.164%.

In the case of `CC(C)CCOC(=O)/C=C/c1ccccc1`, the activation was -2.58%.

Take `C=Cc1ccccc1Br`: the activation was 2.37%.

As for `CCCCCCc1ccc(N)cc1`, the activation was -3.51%.

In the case of `O=C(O)CC(C(=O)O)C(CC(=O)O)C(=O)O` (stereo not drawn), the activation is -1.38% and -0.082%.

As to `Cc1cc(C)cc([N+](=O)[O-])c1`, the activation was -0.797%.

In the case of `C=C(C)C(=O)OCC(C)C`, the activation was -0.219%.

Turning to `CCOc1cc(OCC)c(C(C)=O)cc1OCC`, the activation was 0.582%.

A further assay concerns the target Peroxisome proliferator-activated receptor delta (Homo sapiens) (UniProt Q03181). Kind of assay: qHTS assay for small molecule agonists of peroxisome proliferator-activated receptor delta signaling (AID 588534).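 Also: 0% = DMSO basal wells and 100% = positive control agonist at 10 µM.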 The conditions noted are these: HEK293T PPARdelta-UAS-bla, beta-lactamase ratio, 18 h; series mostly up to 76.7 µM. In short, it runs like this:
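Agonist-mode qHTS; reporter cells, 5 hrs 37 C pre-incubation; compound titration, 18 hrs 37 C; CCF4 dye, 2 hrs RT; fluorescence read. EC50/efficacy via Hill fit.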
A general note: In qHTS, concentration-response curves come from the screen itself.
Consider `c1ccc(SCCSc2ccccc2)cc1`, for which the outcome was inactive.

For the molecule `CC#N`, the result was inactive.

Consider `Cc1ccc(CO)cc1`, for which the outcome was inactive.

As for `CCCCC(CC)COCCCN` (stereo not drawn), the result was inactive.

`CCCCCCCCCC(=O)OC`: the result was inactive.

As for `O=[N+]([O-])c1ccc(NCCO)c(OCCO)c1`, the result was inactive.

As to `CCCCO`, the outcome was inactive.

`COC(=O)CCSCCC(=O)OC`: the result was inactive.

On to `CCN(Cc1cccc(S(=O)(=O)O)c1)c1ccc(C(=C2C=CC(=[N+](CC)Cc3cccc(S(=O)(=O)O)c3)C=C2)c2ccccc2S(=O)(=O)[O-])cc1`, for which the outcome was inactive.

`CNC(=O)c1ccccc1`: the result was inactive.

For `FB(F)F`, the result was inactive.

With `CCNc1cc(O)ccc1C`, the outcome was inactive.

For the molecule `COC(=O)c1cccc(C)c1S(=O)(=O)NC(=O)Nc1nc(OCC(F)(F)F)nc(N(C)C)n1`, the result was inactive.

Regarding `Cc1ccc(S(=O)(=O)NC2CCCCC2)cc1`, the result was inactive.

As to `Cc1ccc([N+](=O)[O-])c(C)c1`, the outcome was inactive.

As for `CCCCC(C=O)CC` (stereo not drawn), the result was inactive.

As for `CCC(C)OC(=O)N1CCCCC1CCO` (stereo not drawn), the result was inactive.

In the case of `CC(C)OCC1CO1` (stereo not drawn), the outcome was inactive.

On to `CCO`, for which the result was inactive.

With `Cc1ccc2c(c1[N+](=O)[O-])C(=O)c1ccccc1C2=O`, the outcome was inactive.

For the molecule `c1ccc(COCc2ccccc2)cc1`, the result was inactive.

Take `CCC(O)C(C)(C)C` (stereo not drawn): the outcome was inactive.

As to `CSc1ccc(Cl)cc1`, the outcome was inactive.

Consider `CC(=O)CC(=O)Nc1ccccc1`, for which the outcome was inactive.

Take `COc1cccc2sc(N)nc12`: the outcome was inactive.

Consider `CCCCC`, for which the outcome was inactive.

Take `CC(C)(C)[C@H](O)[C@H](Cc1ccc(Cl)cc1)n1cncn1`: the result was inactive.

`CC(=O)Nc1ccc(N=Nc2cc(C)ccc2O)cc1`: the result was inactive.

As for `Cc1ccc(N)c(S(=O)(=O)O)c1`, the result was inactive.

Turning to `O=C(O)CCCCCCCCCCC(=O)O`, the result was inactive.

For the molecule `Cc1ccc(C)cc1`, the outcome was inactive.

`CCCCCCCCCCCCOCC1CO1` (stereo not drawn): the outcome was inactive.

`CC(C)CCOC(=O)/C=C/c1ccccc1`: the result was inactive.

Turning to `C=Cc1ccccc1Br`, the result was inactive.

As to `CCCCCCc1ccc(N)cc1`, the result was inactive.

As to `O=C(O)CC(C(=O)O)C(CC(=O)O)C(=O)O` (stereo not drawn), the outcome was inactive.

On to `Cc1cc(C)cc([N+](=O)[O-])c1`, for which the outcome was inactive.

Turning to `C=C(C)C(=O)OCC(C)C`, the outcome was inactive.

Take `CCOc1cc(OCC)c(C(C)=O)cc1OCC`: the result was inactive.
